Rows were chosen to be rich in hits. Some 0.84% of all compounds tested hit in one or more screens of this group.
PPARg SRC2 recr = PPARgamma-driven SRC-2 recruitment agonism | 200,000 compounds, 0.34% hits | AID 1032 | PPARgamma LBD-SRC-2 recruitment, biochemical | activation, % at 8 µM; in the data active = activation above about 22%
PPARg SRC3 recr = agonists of human PPARgamma SRC-3 coactivator recruitment. AID 731. 200,000 compounds, 0.26% hits. P37231. biochemical PPARgamma/SRC-3 coactivator recruitment assay. activation, % at 8 µM; in the data active = activation above about 23%
SRC1 TRFRET art = counter-screen for PPARgamma SRC-1 recruitment agonists: TR-FRET artefact; 99,000 compounds, 0.34% hits; TR-FRET detection artefact counter-screen, emission ratio; hits give high values; AID 1051; TR-FRET ratio at 8 µM; in the data active = TR-FRET ratio above about 2300
PPARg SRC1 recr = PPARgamma-driven SRC-1 recruitment agonism | PPARgamma-SRC-1 coactivator recruitment biochemical assay | activation, % at 8 µM | 200,000 compounds, 0.41% hits; in the data active = activation above about 19%
SRC3 TRFRET art = counter-screen for PPARgamma SRC-3 recruitment agonists: TR-FRET artefact. PPARgamma/SRC-3 format; hits give high values. TR-FRET ratio at 8 µM. 99,000 compounds, 0.39% hits. AID 1048
TR-FRET SRC-2 ct = TR-FRET artefact, counter-screen to PPARgamma/SRC-2 agonist assay; 200,000 compounds, 0.4% hits; TR-FRET ratio at 8 µM; hits give high values; AID 1049
PPARg SRC2 conf = confirmation of agonists of SRC-2 recruitment by human PPARgamma; biochemical SRC-2 recruitment by PPARgamma; shares compounds with PPARg SRC3 recr; AID 1297; activation, % at 8 µM; 790 compounds, 52% hits; in the data active = activation above about 22%
PPARg SRC1 conf = human PPARgamma SRC-1 recruitment agonism, confirmation. shares compounds with PPARg SRC3 recr. PPARgamma–SRC-1 coactivator recruitment biochemical assay. activation, % at 8 µM. 790 compounds, 43% hits; in the data active = activation above about 20%
PPARg SRC3 conf = confirmation of agonists of SRC-3 recruitment by human PPARgamma | AID 1301 | shares compounds with PPARg SRC3 recr | biochemical PPARgamma-SRC-3 coactivator recruitment, agonist mode | 790 compounds, 29% hits | activation, % at 8 µM; in the data active = activation above about 24%
Each line names hits and unclear results; the compound was inactive in the other large screens (follow-up assays come after a bar, where shown). Rule as the data show it, unless noted: active = TR-FRET ratio above about 2000; inactive = the rest.

CCCNC(=O)N1CCC2(CC1)OCCO2	none
Cn1cc(C(=O)N2CCCCC2)c2ccccc21	none
C=CCn1c(O)c(C=Nc2ccc(N(CC)CC)cc2)c(=O)[nH]c1=O	PPARg SRC3 recr 26 (no result: SRC1 TRFRET art, SRC3 TRFRET art) | PPARg SRC2 conf inactive | PPARg SRC1 conf inactive | PPARg SRC3 conf inactive
O=C1Nc2ccccc2/C1=C/c1cnc[nH]1	PPARg SRC3 recr 33 (no result: SRC1 TRFRET art, SRC3 TRFRET art)
c1cncc(CNC2CCCC2)c1	SRC1 TRFRET art 3393, PPARg SRC1 recr 40
COc1cccc(C2(O)CCN(CC(=O)Nc3nc(C)cs3)CC2)c1	none
CCOC(=O)C1CCN(C=C2C(=O)N(C)C(=S)N(C)C2=O)CC1	none
c1ccc2c(c1)[nH]c1cnccc12	none
Cn1c(=O)cc(SCC(=O)N2CCC3(CC2)OCCO3)c2ccccc21	PPARg SRC2 recr 39, PPARg SRC3 recr 60, PPARg SRC1 recr 44, TR-FRET SRC-2 ct 2418 (no result: SRC1 TRFRET art, SRC3 TRFRET art) | PPARg SRC2 conf 33 | PPARg SRC1 conf 20 | PPARg SRC3 conf inactive
Cc1cccc(N=Cc2c(O)n(-c3ccccc3C)c(=O)[nH]c2=O)c1	none (no result: SRC1 TRFRET art, SRC3 TRFRET art)
Cc1c2ccncc2c(C)c2c1[nH]c1ccccc12	PPARg SRC1 recr 27
Cc1ccccc1-n1c(O)c(C=Nc2ccc(N(C)C)cc2)c(=O)[nH]c1=O	PPARg SRC2 recr 23, PPARg SRC3 recr 26, TR-FRET SRC-2 ct 2050 (no result: SRC1 TRFRET art, SRC3 TRFRET art) | PPARg SRC2 conf inactive | PPARg SRC1 conf inactive | PPARg SRC3 conf inactive
Cc1cccc(NP(=O)(Oc2ccccc2F)Oc2ccccc2F)c1C	SRC1 TRFRET art 2320
Cc1nonc1OCCNc1ccc([N+](=O)[O-])c2cccnc12	none
COc1ccc(C(=O)C(C)(C)NO)cc1	PPARg SRC3 recr 27 (no result: SRC1 TRFRET art, SRC3 TRFRET art)
COc1ccc(C(=O)C23CN4CN(CN(C4)C2)C3)cc1	none

Compound activity deposited in PubChem BioAssay by The Scripps Research Institute Molecular Screening Center.
